Test results taken from PubChem BioAssay (NCATS).
Records with an inconclusive call do not appear. The source made the active and inactive calls. Calls follow the shape of the dose curve; as a rule, active = well fitted inhibition curve with a large enough effect; inconclusive = small, poorly fitted or top-dose-only effect; inactive = flat fitted curve, though single readings scatter.
% is scaled to controls: 0 for no effect and ±100 for the full control effect.

What follows are molecules tested against Calcium and integrin-binding protein 1 (Homo sapiens) (UniProt Q99828) (assay: Primary qHTS for Identification of Calcium Integrin Binding Protein 1 (CIB1) Competitor (AID 1508620;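 also: GST tagged CIB1 binding a fluorescein labelled alphaIIb integrin peptide tracer; top concentration of the series differs between compounds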)). Conditions: CIB1-GST / FITC-alphaIIb peptide fluorescence polarization; series mostly up to 114 µM; activity change, negative = inhibition: at the top concentration.
Chain of Calcium and integrin-binding protein 1 (Homo sapiens) (Q99828 whole entry, looked up): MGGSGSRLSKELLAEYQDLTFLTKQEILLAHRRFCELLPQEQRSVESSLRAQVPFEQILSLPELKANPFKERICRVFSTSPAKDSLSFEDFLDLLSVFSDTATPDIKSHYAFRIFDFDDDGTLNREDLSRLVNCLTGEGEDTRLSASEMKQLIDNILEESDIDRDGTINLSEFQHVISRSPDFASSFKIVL
Procedure, shortened: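 Fluorescence polarization competition: CIB1-GST (1 uM final) preincubated with compound 15 min at room temperature, then FITC-labeled alphaIIb peptide (100 nM final) added for another 15 min. Polarization read at Ex 480/Em 540.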
With `CCOC(=O)C1CCN(C(=O)C2(NC(=O)Nc3ccccc3Cl)CC2)CC1` the “activity change, negative = inhibition” value was -2.13% (inactive).
In the case of `FC(F)(F)c1cc(-c2ccc(CNc3nc(-c4ccccc4C(F)(F)F)nc4ccccc34)cc2)ccc1Cl`, the “activity change, negative = inhibition” value is reported as 5.16% (inactive).
With `Cn1cc2ccc(-c3ccc4ncnc(NCc5cccs5)c4c3)cc2n1` the “activity change, negative = inhibition” value was 2.8% (inactive).
For `N#Cc1nc(-c2cccc3ccccc23)oc1NCC#CCOC(=O)c1cccs1`, the “activity change, negative = inhibition” value was -17.4% (inactive).
In the case of `Cc1ccc(NS(=O)(=O)c2cc3c(cc2Cl)NC(=O)CO3)cc1C`, the “activity change, negative = inhibition” value is reported as 6.91% (inactive).
For `CCC(CC)C(=O)NCCc1nc2ccccc2n1CCOc1ccc(C)cc1`, the “activity change, negative = inhibition” value was 19.4% (inactive).
`N#Cc1c(-c2ccc(F)cc2)no[n+]1[O-]` was tested, and the “activity change, negative = inhibition” value was 4.13% (inactive).
With `N#Cc1nc(Nc2cc(F)cc(Cl)c2)nc(NC2CCCC2)n1` the “activity change, negative = inhibition” value was 5.14% (inactive).
In the case of `O=[S+]([O-])(NCC#CCSc1nnc(-c2cccc3ccccc23)o1)c1ccc(F)cc1`, the “activity change, negative = inhibition” value is reported as -3% (inactive).
With `Cc1ccc(OCCn2c(CCNC(=O)c3cc(N)ccc3N)nc3ccccc32)cc1` the “activity change, negative = inhibition” value was 2.35% (inactive).
With `COc1ccc(C2Nc3ccccc3C(=O)N2CCO)cc1COc1ccc(NC(C)=O)cc1` (centres undefined) the “activity change, negative = inhibition” value was 5.2% (inactive).
For `CC(C)Nc1nc(C#N)nc(Nc2ccccc2)n1`, the “activity change, negative = inhibition” value was -1.99% (inactive).
In the case of `Cc1ccc(OCCn2c(CCNC(=O)c3ccc(C(C)(C)C)cc3)nc3ccccc32)cc1`, the “activity change, negative = inhibition” value is reported as 5.14% (inactive).
In the case of `O=[N+]([O-])c1cccc(S(=O)(=O)N2CCN(S(=O)(=O)c3ccc4c(c3)OCCO4)CC2)c1`, the “activity change, negative = inhibition” value is reported as -4.4% (inactive).
In the case of `O=C(/C=C/c1cccs1)Nc1cccc([S+](=O)([O-])Nc2ccccc2F)c1`, the Potency is reported as “inactive”.
In the case of `Cc1ccnc(NC(=S)N2CCN(c3cccc(N(C)C)c3)CC2)c1`, the “activity change, negative = inhibition” value is reported as -17% (inactive).
`O=C(O)CCCCCNC(=O)CSc1nnc(-c2ccc([S+](=O)([O-])N3CCCC3)cc2)n1-c1ccccc1` was tested, and the “activity change, negative = inhibition” value was -7.32% (inactive).
With `O=S(=O)(Nc1ccc2ccccc2c1)c1ccc(NCc2cccc(Cl)c2O)cc1` the “activity change, negative = inhibition” value was -14.3% (inactive).
For `O=S1(=O)N=C(Oc2ccccc2C(F)(F)F)c2ccccc21`, the “activity change, negative = inhibition” value was 2.21% (inactive).
In the case of `Cc1cc(C)nc(NC(=S)N2CCN(c3ccc(NS(C)(=O)=O)nn3)CC2)c1`, the “activity change, negative = inhibition” value is reported as -7.36% (inactive).
For `COC(=O)Nc1sc2c(c1C(N)=O)CCCC2`, the “activity change, negative = inhibition” value was -1.29% (inactive).
For `COc1cccc(C2=Nn3c(nnc3-c3cc(OC)cc(OC)c3)SC2)c1`, the “activity change, negative = inhibition” value was 5.55% (inactive).
In the case of `Cc1ccc2nc3sc(C(=O)N4CCC(C(N)=O)CC4)cc3cc2c1`, the “activity change, negative = inhibition” value is reported as -0.511% (inactive).
For `Cn1nnnc1Sc1ncnc2scc(-c3ccc(Br)cc3)c12`, the “activity change, negative = inhibition” value was 2.39% (inactive).
`CN(C)c1ccc(-c2csc(N3CCC(C(N)=O)CC3)n2)cc1` was tested, and the “activity change, negative = inhibition” value was -3.34% (inactive).
With `Cc1csc(CNc2ncnc3ccc(-c4ccco4)cc23)c1` the “activity change, negative = inhibition” value was 2.36% (inactive).
`O=C(O)c1ccc(CSc2nnc(-c3cccc([S+](=O)([O-])N4CCCC4)c3)n2-c2ccccc2)cc1` was tested, and the “activity change, negative = inhibition” value was -17.6% (inactive).
For `O=C(O)c1cccc2c1C(=O)N(c1ccccc1)C2`, the “activity change, negative = inhibition” value was 1.54% (inactive).
With `NC(=O)C1CCN(c2nc(-c3ccc4c(c3)OCCCO4)cs2)CC1` the “activity change, negative = inhibition” value was -1.7% [at 384 µM] (inactive).
In the case of `COc1ccc(C(=O)N(Cc2ccccc2)Cc2cccs2)c(O)c1`, the “activity change, negative = inhibition” value is reported as 1.63% (inactive).
For `O=C(NC1CCCc2c1cnn2-c1ccc(F)cc1F)c1cnon1` (centres undefined), the “activity change, negative = inhibition” value was -2.39% (inactive).
In the case of `COc1ccc(N2C(=O)c3ccccc3S2(=O)=O)cc1`, the “activity change, negative = inhibition” value is reported as 0.496% (inactive).
In the case of `FC(F)(F)c1ccccc1-c1nc(NCc2ccc(-c3ccc4ccccc4c3)cc2)c2ccccc2n1`, the “activity change, negative = inhibition” value is reported as -2.66% (inactive).
With `COc1cccc(C2N=C(Nc3nc4ccccc4o3)NC3=C2C(=O)CCC3)c1` (centres undefined) the “activity change, negative = inhibition” value was -13.4% (inactive).
With `COC(=O)c1ccc(O)c2ncc(-c3ccc(C(=O)N4CCN(C)CC4)cc3)cc12` the “activity change, negative = inhibition” value was -5.08% (inactive).
`Cc1c(C(=O)OCC(C)(C)C)[nH]c2c1C(=O)CC(c1ccco1)C2` (centres undefined) was tested, and the “activity change, negative = inhibition” value was -14% (inactive).
For `Fc1cnc(-c2ccccc2C(F)F)nc1NCc1ccc(-n2ccnn2)cc1`, the “activity change, negative = inhibition” value was 3.93% (inactive).
With `COc1ccc(S(=O)(=O)N2CCN(C(=O)C3COc4ccccc4O3)CC2)cc1` (centres undefined) the “activity change, negative = inhibition” value was 3.19% (inactive).
`COc1cccc(C2=Nn3c(nnc3-c3ccc(OC)c(OC)c3)SC2)c1` was tested, and the “activity change, negative = inhibition” value was -2.16% (inactive).
